# High-throughput results from PubChem.
# DAX1 inh-1 = DAX1 (NR0B1) inhibitors, primary screen, cell-based, HEK293, Gal4-DAX1, luciferase luminescence; HEK293 Gal4-DAX1 luciferase reporter; inhibition, % at 6.75 µM; hit rate 0.99% among 340,000; AID 504766, 2011;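 active = inhibition above the mean over all tested compounds plus 3 SD, cut at about 4.2% in these data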;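 also: 0% = DAX1-transfected cells with DMSO and 100% = empty-vector control cells with DMSO; inhibition shows as a rise in luminescence from relieved DAX1 repression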
# Target sequence (P51843 207-470 limits assumed): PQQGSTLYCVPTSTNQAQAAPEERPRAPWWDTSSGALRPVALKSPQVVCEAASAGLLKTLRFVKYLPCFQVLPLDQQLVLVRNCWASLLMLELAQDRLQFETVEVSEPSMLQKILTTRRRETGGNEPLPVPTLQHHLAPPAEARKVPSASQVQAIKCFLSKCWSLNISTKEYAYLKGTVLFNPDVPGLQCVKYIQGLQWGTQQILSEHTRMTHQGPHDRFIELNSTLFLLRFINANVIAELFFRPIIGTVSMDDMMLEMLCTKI
# ssDAF-12 act = S. stercoralis DAF-12 nuclear receptor activators, primary screen, cell-based, luminescence, HEK293, GRIP1 co-expression, lit1-tk-luc | HEK293 ssDAF-12/GRIP1 lit1-tk-luc reporter; % of 3 µM dafachronic acid response | activation, % at 6.8 µM | Nuclear hormone receptor DAF-12 (Strongyloides stercoralis) | hit rate 1% among 370,000;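 active = activation above the mean over all tested compounds plus 3 SD, cut at about 0.9% in these data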;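 also: 0% = DMSO-only wells and 100% = 3 µM delta7-dafachronic acid wells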
# hcDAF12 agonist = H. contortus DAF-12 nuclear receptor activators, primary screen, cell-based, luminescence, HEK293, lit1-tk-luc reporter; HEK293 hcDAF-12 lit1-tk-luc reporter; 0% DMSO, 100% Δ7-dafachronic acid; activation, % at 6.8 µM; hit rate 1.4% among 370,000; AID 652067, 2013;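 active = activation above the mean of all tested compounds plus 3 SD, cut at about 5.5% in these data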;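 also: 100% = response to 3 µM Δ7-dafachronic acid high control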
# DAX1 inh-2 = DAX1 (NR0B1) inhibitors on StAR promoter, primary screen, cell-based, luminescence, SF-1 (NR5A1), full-length DAX-1; HEK293T StAR-luciferase reporter, SF-1/DAX-1 repression relief; inhibition, % at 6.8 µM; hit rate 1.1% among 370,000; AID 652010, 2013;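 active = inhibition above the mean over all tested compounds plus 3 SD, cut at about 3.6% in these data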;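 also: 0% = DAX-1 cells with DMSO and 100% = cells lacking DAX-1 with DMSO; higher inhibition means more luminescence from relief of DAX-1 repression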
# hgDAF-12 ag = H. glycines DAF-12 receptor agonists, primary screen, cell-based, luminescence, HEK293, GAL4 fusion, UAS-luciferase; Nuclear hormone receptor DAF-12 (Heterodera glycines), GAL4 fusion; HEK293 GAL4-hgDAF12 UAS-luciferase reporter, agonist luminescence; normalized to butyrate control; activation, % at 6.8 µM; hit rate 1.8% among 370,000; AID 687014, 2013;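 active = activation above a cutoff set at the mean of all screened compounds plus 3 SD, cut at about 10% in these data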;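 also: 0% = DMSO wells and 100% = sodium butyrate wells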
# Starred values were filed as active, the others as inactive; / = no result shown. Shown are actives, neighbours in structure and some others; about 4.1% of the full set was active somewhere.
SMILES,DAX1 inh-1,ssDAF-12 act,hcDAF12 agonist,DAX1 inh-2,hgDAF-12 ag
COc1ccc(NC(=O)NC(=O)c2ccccc2)cc1,2,0,2,0,3
COc1cc(/C=C2\SC(N)=NC2=O)cc(Cl)c1O,4.4*,0,0,0,3
O=C(CC[C@H]1O[C@@H](n2ccc(=O)[nH]c2=O)[C@H](O)[C@@H]1O)NCc1ccco1,/,-1,-1,-3,0
COC(=O)[C@@]1(OC(C)=O)CC(OC(C)=O)[C@H](OC(C)=O)[C@H](OC(C)=O)C1Br (stereo partly specified),/,-1,-1,/,1
O=C1CCC[C@@H]2Cc3nc4cc5c(cc4cc3[C@@H]3CCN1[C@H]23)OCO5,6.1*,-1,0,0,5
O=c1oc(-c2ccc(O)c(O)c2)cc2cccc(O)c12,4,2.6*,6.9*,2,6
O=C(NC1CCCCN(Cc2cccc(C(F)(F)F)c2)C1=O)c1cccc([N+](=O)[O-])c1 (stereo unspecified),/,-2,-1,-1,-1
NC(=O)C1(N2CCCCC2)CCN(S(=O)(=O)c2cc(Cl)ccc2Cl)CC1,4.6*,0,2,1,-1
CC1CCC/C(=N/Nc2nc3ccccc3s2)C1 (stereo unspecified),5.3*,0,6.4*,3,0
O=C(NCCc1c[nH]c2ccccc12)OCc1cn(Cc2ccc(C(F)(F)F)cc2)nn1,/,-1,-3,0,-7
COc1ccccc1C1CC(=O)Oc2cc(C)c(Cl)cc21 (stereo unspecified),0,0,-1,-1,2
CCOc1ccc2nc(N3CCCC(C(=O)NCCCN4CCOCC4)C3)sc2c1 (stereo unspecified),1,-1,4,3,4
CC(C)c1ccc(NC(=O)c2ccccc2NC(=O)C2CCCCC2C(=O)O)cc1 (stereo unspecified),5.4*,1,0,2,9
COc1ccc(/C=C/c2nc(-c3ccccc3O)n[nH]2)cc1OC,2,-1,0,3,12*
COC(=O)CC1(c2ccc(OC)cc2)C(=O)c2ccccc2C1=O,7.1*,-2,1,0,0
O=C(COc1ccc(Cl)cc1)Nc1ccccc1C(=O)NCc1cccnc1,0,-1,-3,-3,-2
Cc1cccn2cc(-c3ccccc3)nc12,3,1.1*,5,3,13*
O=C(COC(=O)c1ccccc1-n1cnnn1)c1ccc(F)c(F)c1,0,0.9*,4,4.0*,8
COc1ccc(C(CNC(=O)Cc2c(F)cccc2Cl)N2CCCCC2)cc1 (stereo unspecified),0,-1,0,2,3
COc1ccc(/C(C)=N/Nc2nncc3ccccc23)cc1,0,1,4,3,10
CC1CC(C)CN(C(=O)CSc2nnc(-c3ccco3)o2)C1 (stereo unspecified),4.8*,-1,0,0,1
CSc1nc2c(C)c(C)c(C)c(C)c2[nH]1,5.1*,-1,-2,0,4
COc1ccc(NC(=S)c2ccccc2)cc1,1,-1,1,2,8
CC(=O)c1ccccc1OCCOc1ncnc2sccc12,0,-2,2,1,11*
O=C(Nc1ccc(N2C(=O)[C@@H]3[C@H](C2=O)[C@@H]2C=C[C@H]3C2)c(Cl)c1)c1ccccn1,/,0,4,/,12*
SMILES,DAX1 inh-1,ssDAF-12 act,hcDAF12 agonist,DAX1 inh-2,hgDAF-12 ag
O=C(N/N=C/c1ccncc1)c1sc2ccccc2c1Cl,0,-2,2,3.9*,2
O=C(NCC1(c2ccccc2)CCOCC1)c1ccc(Br)o1,-1,-1,-1,-1,2
COc1ccc(C(=O)N[C@H](C(=O)NCCCSc2ccccc2)C(C)C)cc1,7.8*,-1,-2,0,2
CCO/C=C/C(O)(CNC(=O)c1ccc(C(C)(C)C)cc1)C(F)(F)F (stereo unspecified),-1,-2,-2,0,-2
COc1ccc(C(=O)N/N=C(\C)CC(=O)Nc2ccc(N(C)C)cc2)c(OC)c1,4.7*,-1,-1,0,2
O=C(OCc1cn(Cc2ccccc2)nn1)N1CCOCC1,/,-1,-2,0,2
CC(C)CC(=O)N1CCN(C(=O)c2ccco2)CC1,-2,-1,5.7*,1,2
Cc1nc2ccccc2nc(C)c1=NOCc1ccc(C#N)cc1,2,0,4,2,11*
O=C(Nc1cccc(F)c1)c1ccc(-c2ccccc2C(F)(F)F)o1,/,-2,-1,0,0
CC(C)n1c(NCc2nc3ccccc3n2C)nc2ccccc21,1,0,0,0,1
Cc1ccc(NC(=O)c2ccccc2Cl)c(Cl)c1,1,0,1,1,11*
COc1ccc(C(=O)Nc2cc(OC)nc(OC)n2)cc1,1,0,4,2,12*
COc1ccc2c(C)cc(SCC(=O)NC3CCCC3)nc2c1,0,-1,0,-2,-1
CC1CCCCN1CCNC(=O)CC1Oc2ccccc2NC1=O (stereo unspecified),4.6*,3.2*,2,1,2
CCc1cc(=O)oc2c3c(cc(OCC(=O)NCCN4CCOCC4)c12)OC(C)(C)CC3,0,-1,-1,-1,-4
O=C(c1cccc(F)c1F)N(Cc1ccccn1)CC1CCCO1 (stereo unspecified),/,-1,-2,0,0
CS(=O)(=O)N[C@@H]1C[C@@H]2O[C@@H](CO)CC[C@@H]2O[C@@H]1CCc1ccc(/C=C/c2ccccc2)cc1,/,-1,1,0,1
CCCCOc1ccc(C(=O)N2CCNC(=O)C2CC(=O)OC(C)C)cc1 (stereo unspecified),-1,1.9*,-1,0,0
Cc1ccc(Nc2nc(COC(=O)C3CC3)cs2)cc1,0,-1,2,2,11*
